From PubChem
CHX counter: counter-screen for Shiga toxin inhibitors: cycloheximide protein synthesis inhibition | AID 2314 | cell reporter, cycloheximide protein synthesis inhibition counterscreen | hit rate 12% among 300,000 | max response, %; in the data active = max response mostly above about 13%, no sharp cut-off; inactive = mostly below about 14%; note: read at 38.3 µM for the half of the compounds with a filed dose
RE007 growth inh: less growth of the S. pombe RE007 Vpr strain; S. pombe RE007 Vpr strain, BacTiter-Glo ATP luminescence, 24 h; Potency, µM (doses to about 92.2 µM), hits mostly inhibitors; hit rate 0.21% among 360,000; active = well fitted falling curve with a large enough effect; inconclusive = small, poorly fitted or top-dose-only effect; inactive = no such curve, though single readings can be large or run the other way; note: nearly all actives have a fitted effect of over 50% in size
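Fission yeast RE007 carrying one integrated HIV-1 vpr copy, seeded at OD 0.01 in PMG+AL medium with 23 nL pinned compound. Grown 24 h at 30 degrees; viability read by BacTiter-Glo luminescence after 5 min.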
Giardia FBPA inh: Giardia lamblia aldolase inhibition | purified Giardia FBPA | AID 2451 | hit rate 0.71% among 290,000 | Potency, µM (doses to about 59.6 µM), usual class: inhibitors | A8B2U2; note: nearly all actives have a fitted effect of over 55% in size
Target sequence (A8B2U2 whole entry, looked up): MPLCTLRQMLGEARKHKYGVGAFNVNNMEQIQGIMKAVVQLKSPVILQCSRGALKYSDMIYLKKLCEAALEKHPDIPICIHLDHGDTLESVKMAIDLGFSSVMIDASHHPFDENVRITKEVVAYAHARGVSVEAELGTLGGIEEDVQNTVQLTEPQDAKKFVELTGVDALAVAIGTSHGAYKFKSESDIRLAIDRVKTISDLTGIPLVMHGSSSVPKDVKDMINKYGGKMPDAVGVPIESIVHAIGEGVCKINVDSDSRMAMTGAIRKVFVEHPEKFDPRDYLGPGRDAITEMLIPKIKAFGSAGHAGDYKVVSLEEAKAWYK
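40 nM FBPA preincubated 10 min at RT with compound (up to 57.5 uM final), then substrate plus GAPDH/TPI/NAD/arsenate coupling and diaphorase/resazurin added. Fluorescence read after 20 min at RT, 525/598 nm.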
LmPK inhibitor: inhibitors of Leishmania mexicana pyruvate kinase. hit rate 0.37% among 290,000. Q27686. AID 1721. purified LmPK, Kinase-Glo ATP luminescence, 1 h. Potency, µM (titrated, usually from 57.5 µM), most hits filed as inhibitors
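Pyruvate kinase activity monitored as ATP production (luciferase luminescence). Conditions: 0.1 nM enzyme, 0.5 mM PEP, 0.1 mM ADP, 1 h, RT; normalized against uninhibited and no-enzyme wells.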
Shiga toxin inh: Shiga toxin inhibition | Vero cells, Shiga toxin protein synthesis inhibition reporter | inhibition, % at 38.7 µM | hit rate 9.2% among 290,000; in the data active = inhibition mostly above about 28%, no sharp cut-off; inactive = mostly below about 43%
TbPYK inhibitor: blocks Trypanosoma brucei pyruvate kinase | Q57TT1 | TbPYK enzyme, Kinase-Glo Plus ATP luminescence, 45 min | Potency, µM (top dose mostly 76.8 µM), actives largely listed as inhibitors | hit rate 0.12% among 410,000; note: nearly all actives have a fitted effect of over 50% in size
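Luminescent Kinase-Glo Plus end-point after 45 min room-temperature reaction of T. brucei pyruvate kinase started with 130 uM ADP (final). Buffer TEA 50 mM pH 7.2 with KCl, MgCl2, BSA, Tween-20; titration-based qHTS with fitted concentration-effect curves.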
Hits are given with their value; . = inactive; ? = inconclusive; / = no result given; + = active, no number; ! = repeats disagree; [ ] = remark or other dose. Shown is part of a subset that was picked to be rich in hits. Unless noted, calls come from the whole dose curve; as a rule, active = well fitted curve in the direction sought with a large enough effect; inconclusive = small, poorly fitted or top-dose-only effect, or another doubt; inactive = no such curve, though single readings can be large; an effect the other way counts as inactive or inconclusive.

SMILES	CHX counter	RE007 growth inh	Giardia FBPA inh	LmPK inhibitor	Shiga toxin inh	TbPYK inhibitor
S=C(NCCc1ccc(Cl)cc1)NC1CCCCC1	56	.	.	.	103	.
CC1(C)CC(=O)C(N=Nc2ccc3ncsc3c2)=C(O)C1	29	.	.	.	49	.
CC1=NN(C(N)=S)C(=O)C1N=Nc1ccccc1Cl (configuration not stated)	18	?	.	.	/	.
COc1ccc(NC(=S)N(CCCN2CCN(C)CC2)Cc2cccs2)cc1	.	.	.	.	.	.
c1ccc(-c2noc(-c3ccc4c(c3)OCO4)n2)cc1	64	.	.	16µM	109	.
Cc1nnsc1SCCNC(=O)Nc1ccc(Cl)cc1	24	.	.	.	82	.
Cc1ccc(Cc2cnc(N3C(=N)SC(C)C3=O)s2)cc1 (configuration not stated)	.	.	?	.	.	.
COC(=O)c1c(-c2cccs2)csc1NC(=O)c1cccnc1	37	.	.	.	60	.
O=c1c2ccccc2[nH]c(=S)n1CCN1CCCC1	.	.	.	.	.	.
S=C(NCCc1ccccc1)NC1CCCCCC1	51	.	.	.	73	.
CCOC(=O)c1ccc(NC(=O)C(CC)Sc2nc3ccncc3[nH]2)cc1 (configuration not stated)	/	/	/	/	/	.
COc1ccc(OC)c(CCNC(=O)Cn2nc(C)n3c(cc4sccc43)c2=O)c1	/	/	/	/	/	.
CC1(C)SC2[C@@H](N=CN3CCCCCC3)C(=O)N2[C@H]1C(=O)O (some centres not stated)	/	/	/	/	/	.
O=C(NCCc1ccc(Cl)cc1)Nc1ccc(F)cc1	29	.	.	.	.	.
O=C(O)C1=C[C@@H](c2ccc3c(c2)OCO3)C[C@@H](OCc2ccc(CO)cc2)O1	.	.	.	.	.	.
COc1ccc(CNC(=O)CNC(c2ccccc2)c2ccccc2)cc1OC	.	.	.	.	.	.
CC1(C)CC(=O)C(N=Nc2ccc(OC(F)F)cc2)=C(O)C1	57	.	.	.	79	.
CC(=O)OCC1=C(C(=O)O)N2C(=O)C(NC(=O)Cn3nc(C(F)F)c(Cl)c3C)C2SC1 (configuration not stated)	.	.	.	.	.	.
COc1ccccc1OCC#CCN1CCCCCC1	.	.	?	.	.	.
CCN1CCN(c2csc3ccc(C)cc3c2=O)CC1	/	/	/	/	/	.
COc1ccccc1N=NC1=C(O)CC(C)(C)CC1=O	23	.	.	.	+	.
S=C(NCCc1ccccc1)NCC(c1ccco1)N1CCCCC1 (configuration not stated)	15	.	.	.	.	.
CC(=O)c1ccc(NC(=O)NCc2ccc(F)cc2)cc1	14	.	.	.	.	.
COC(=O)c1c(NC(C)=O)sc2c1CCN(Cc1ccccc1)C2	.	.	?	.	.	.
O=C(Nc1ccc(Br)cc1)c1cccc(-n2cnnn2)c1	.	.	.	.	.	.
SMILES	CHX counter	RE007 growth inh	Giardia FBPA inh	LmPK inhibitor	Shiga toxin inh	TbPYK inhibitor
O=C1N(Cc2ccc(F)cc2)CCN1c1ccc(F)cc1	29	.	.	.	58	.
COc1ccc(OC)c2nc(-c3ccc4c(c3)OCO4)ccc12	62	.	.	.	105	.
Cc1ccc2occ(-c3cc(-c4ccccc4)nc4c3COc3ccccc3-4)c(=O)c2c1	/	/	/	/	/	.
C[C@H](N)[C@H](O)c1ccc(O)c(O)c1	/	/	7.1µM	/	/	/
CCc1ccc(-n2nc(CO)c(C(=O)NCCCc3ccccc3)n2)cc1	/	/	/	/	/	.
Clc1ccc(-c2nnc(COc3ncnc4sccc34)o2)cc1	34	.	.	.	34	.
Cc1ccccc1NC(=O)c1sc2nc3n(c(=O)c2c1C)N=C(c1ccccc1)CS3	/	/	/	/	/	.
COc1ccc(C2CC(c3ccccc3)Oc3cc4c(cc32)OCO4)cc1 (configuration not stated)	.	/	16µM!	/	.	/
O=C(NCc1ccc(F)cc1)C(=O)NCC(c1ccc2c(c1)OCO2)N1CCOCC1 (configuration not stated)	/	/	/	/	/	.
COc1ccc2nc(N=NC3=C(O)CC(C)(C)CC3=O)sc2c1	28	.	?	.	.	.
O=C1C2=C(Nc3ccccc3SC2c2ccco2)c2ccccc21 (configuration not stated)	33	.	?	.	78	?
CCN(C(=O)c1cc(S(=O)(=O)N2CCCC2)cn1C)c1ccc(OC)cc1	/	/	/	/	/	.
Cc1ccnc2nc(C(=O)NCc3ccccc3)nn12	.	.	.	.	.	.
O=C(NC(=S)NCCC1=CCCCC1)c1cccnc1	14	.	.	.	40	.
CCc1ccc(-c2cn(-c3nc(C)cc(C)n3)c(=N)o2)cc1	23	.	.	.	.	.
CC(=O)OC1CC2C(C)(C)CCC(=O)[C@@]2(C)C2CC[C@@]3(C)C(c4ccoc4)OC(=O)C4OC43[C@]12C (some centres not stated)	/	/	.	/	/	/
CN1CCCC1CCNc1ccc2c(=O)c3ccccc3oc2c1 (configuration not stated)	41	.	.	.	.	.
COc1cccc(CN2CCN(c3ccc(F)cc3)C2=O)c1	34	.	.	.	.	.
CCCn1c(=O)c2ccccc2n2c(=S)[nH]nc12	.	.	?	.	.	.
C/C=C/C(O)c1ccc2ccccc2c1 (configuration not stated)	20!	/	.	.	26!	/
Cc1nc(NC(=O)C2CC2)sc1C(=O)N(C)C	.	.[3.69 µM]	.	.	.	/
